Reference: PubChem BioAssay AID504697 (The Scripps Research Institute Molecular Screening Center, 2011)
Calls of active or inactive are those of the source.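 Rule for the calls: active = EC50 at or below 10 µM; inactive = EC50 above 10 µM.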

Assay: fluorescence interference artefacts, compound only, dose response, artefact control for cardiac thin filament activator project, biochemical, no RTF in test wells (AID 504697);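 note: emission near 535 nm under roughly 485 nm excitation as for IANBD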
Details: compound-only fluorescence in RTF assay buffer with Ca2+ (no RTF in test wells), artifact counterscreen

Structure (SMILES)	EC50
CNC(=S)N1N=C(c2ccc(Br)cc2)CC1c1ccc(N(C)C)cc1 (stereo unspecified)	51.4 µM (inactive)
O=C(Nc1ccc(Cl)c(Cl)c1)Nc1ccc([N+](=O)[O-])cn1	> 71.5 µM (inactive)
COc1ccc(CNC(=O)c2sc(=S)n(-c3ccccc3)c2N)cc1	> 71.5 µM (inactive)
COc1ccccc1N1CCN(c2ccc([N+](=O)[O-])cc2Cl)CC1	> 71.5 µM (inactive)
C=CCOc1ccc(Br)cc1CNCC	> 71.6 µM (inactive)
Cc1ccnc(N/C=C(\C#N)c2nc(-c3cccc(Br)c3)cs2)c1	1.59 µM (active)
CCn1cc(C(=O)NCCC(=O)NCCO)c(=O)c2cc3c(cc21)OCO3	> 71.4 µM (inactive)
COc1ccc(N/C=C2\C(=O)CCc3c2oc2cc(Cl)c(O)c(Cl)c32)cc1	7.28 µM (active)
CC(/C=N/Nc1ccc2nncn2n1)=C\c1ccccc1	> 71.5 µM (inactive)
O=C(Nc1ccccc1-c1ccccc1)c1ccc(Cl)c([N+](=O)[O-])c1	> 71.5 µM (inactive)
CSc1ccc(C2C(C(=O)c3ccco3)=C(O)C(=O)N2c2nnc(SC)s2)cc1 (stereo unspecified)	0.726 µM (active)
N=C1c2ccccc2CN1c1ccc(S(=O)(=O)N2CCCCC2)cc1	> 71.5 µM (inactive)
COc1ccc(-c2nn(-c3ccccc3)cc2/C=N/NC(N)=S)cc1OC	> 71.5 µM (inactive)
Cc1cc(NC(=O)COC(=O)C(Cc2ccccc2)NC(=O)c2ccco2)no1 (stereo unspecified)	> 71.5 µM (inactive)
Cc1cccc(/C=N/n2c(-c3ccncc3)n[nH]c2=S)c1	> 71.5 µM (inactive)
O=C(O)c1ccc(NC(=S)NC(=O)c2ccc(-c3ccccc3)cc2)cc1	> 71.5 µM (inactive)
O=c1[nH][nH]c(C(F)(F)F)c1C=NCc1ccccc1Cl	> 71.4 µM (inactive)
O=[n+]1c2c(n([O-])c3ccccc31)CCC2	> 71.5 µM (inactive)

Structure (SMILES)	EC50
CN(CC(=O)NCc1ccco1)S(=O)(=O)c1cccc2cccnc12	> 71.5 µM (inactive)
CNc1ccccc1C(C)(C)c1cc(C)[nH]n1	> 71.5 µM (inactive)
CCN(CC(=O)Nc1ccccc1C(F)(F)F)C(=O)c1ccc(-n2nc(C)c(CCC(=O)OC)c2C)cc1	> 71.5 µM (inactive)
CC(=O)Nc1ccc2cc3ccc(NC(C)=O)cc3nc2c1	> 71.5 µM (inactive)
CCOC(=O)/C(=C\c1c[nH]c2ccccc12)NC(C)=O	> 71.4 µM (inactive)
CCOC(=O)c1cc2n(c1N)-c1ccccc1C2=O	62.6 µM (inactive)
Cn1cnnc1Sc1nc2ccccc2nc1NS(=O)(=O)c1ccccc1	> 71.5 µM (inactive)
COc1cc(OC)c(C(=O)OC(C)C(=O)Nc2cccc(C(F)(F)F)c2)cc1OC (stereo unspecified)	> 71.5 µM (inactive)
COc1ccc(CCNC(=O)COC(=O)c2cc(=O)[nH]c3ccccc23)cc1	> 71.5 µM (inactive)
Cn1nc(-c2ccccc2)c(C(=O)Nc2ccc(C(F)(F)F)cc2)c1Cl	> 71.5 µM (inactive)
C=CCN1C(=O)c2ccccc2NC1c1cc(Br)cs1 (stereo unspecified)	> 71.5 µM (inactive)
O=C(CO/N=C/c1ccccc1OC(F)F)NCc1cccs1	> 71.5 µM (inactive)
O=C(CSc1nnc(COc2ccccc2)o1)N1CCN(c2ccccc2)CC1	> 71.5 µM (inactive)
N=c1c2c(ncn1Cc1ccco1)Oc1cc(O)ccc1C2c1ccccc1 (stereo unspecified)	> 71.4 µM (inactive)
COc1ccc(/C=C/C(=O)NC(=S)Nc2ccc(C(=O)O)cc2)cc1	> 71.5 µM (inactive)
CCN(CC)CCN1C(=O)c2cccc3cc(N)cc(c23)C1=O	49.2 µM (inactive)
CCSC1=N/C(=C\C=C2/Oc3ccccc3N2CC)C(=O)S1	11.9 µM (inactive)
Cc1cc(/C=C2\SC(=S)N(Cc3ccco3)C2=O)c(C)n1-c1cccnc1	12 µM (inactive)
